Source: PubChem (National Center for Advancing Translational Sciences (NCATS))
Compounds with a hit are over-represented: about 19% of the library has one in this group of screens.
Pf growth 48h – inhibits P. falciparum growth in the first generation, 48 h | P. falciparum luciferase growth in erythrocytes, 48 h | Potency, µM (highest dose often 28.7 µM), for the others: top-dose activity change, negative = inhibition, hits mostly inhibitors | hit rate 5.9% among 310,000; note: potency is the fitted concentration of half-maximal effect; % is set by controls: 0 for no effect and ±100 for the full control effect
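Compounds are pin-transferred into medium, infected erythrocytes (2% hematocrit, 0.1% parasitemia final) are added, and plates sit one parasite generation at 37 C in 5% CO2. Detection reagent is then added and luminescence measured.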
CHX counter – counter-screen for Shiga toxin inhibitors: cycloheximide protein synthesis inhibition; cell reporter, cycloheximide protein synthesis inhibition counterscreen; max response, %; hit rate 12% among 300,000; AID 2314; in the data active = max response mostly above about 13%, no sharp cut-off; inactive = mostly below about 14%; note: read at 38.3 µM for the half of the compounds with a filed dose; 0% is about no effect
Shiga inhibitor – inhibitors of Shiga toxin in Vero cells. Vero cells, Shiga toxin protein synthesis inhibition reporter. inhibition, % at 38.7 µM. hit rate 9.2% among 290,000. AID 2315; in the data active = inhibition mostly above about 28%, no sharp cut-off; inactive = mostly below about 43%; note: 0% is about no effect
AMA1-RON2 inh – inhibitors of Plasmodium falciparum AMA1-RON2 interaction | hit rate 0.2% among 360,000 | AID 720542 | Potency, µM (titrated, usually from 58.2 µM), without a hit: at the highest dose activity change, negative = inhibition, most hits filed as inhibitors | AlphaScreen AMA1-biotinylated RON2 peptide binding;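 note: potency is the fitted concentration of half-maximal effect; 0% = vehicle wells and -100% = peptide control; nearly all actives have a fitted effect of over 45% in size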
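AMA1 (3D7) with his tag at 25 nM final met compounds first, then biotinylated RON2 peptide at 25 nM; detection used donor plus acceptor beads, 10 µg/mL apiece, read by AlphaScreen after 30 min at room temperature.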
Pf growth 96h – P. falciparum growth inhibition at 96 hours; P. falciparum luciferase reporter growth, 96 h; Potency, µM (highest dose often 28.7 µM), without a hit: top-dose activity change, negative = inhibition, hits mostly inhibitors; hit rate 6.9% among 320,000; note: potency is the fitted concentration of half-maximal effect; % is set by controls: 0 for no effect and ±100 for the full control effect
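P. falciparum expressing integrated firefly luciferase grown in erythrocytes (2% hematocrit, 0.05% parasitemia final) with compounds for 96 hours at 37 C, 5% CO2. Growth inhibition read as loss of luminescence after adding luciferase detection reagent.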
SARS PLpro yeast – inhibitors of SARS-CoV papain-like protease in yeast; S. cerevisiae expressing SARS-CoV PLpro, growth rescue; AID 485353; Potency, µM (series often up to 32.9 µM), without a hit: at the highest dose activity, positive = growth rescue, most hits filed as activators; hit rate 0.19% among 330,000; calls by dose curve; note: potency is the fitted concentration of half-maximal effect; 0% is about no effect; nearly all actives have a fitted effect of over 55% in size
* hit, by the source's call; [ ] = dose if it differs, or a comment. Unless noted, calls come from the whole dose curve; as a rule, active = well fitted curve in the direction sought with a large enough effect; inconclusive = small, poorly fitted or top-dose-only effect, or another doubt; inactive = no such curve, though single readings can be large; an effect the other way counts as inactive or inconclusive.

How did Cc1ccc(-c2nnc(N(C)C(=O)c3ccccn3)s2)cn1 do in these assays?
Pf growth 48h: 22.5%; CHX counter: 12.6*; Shiga inhibitor: 12.2; AMA1-RON2 inh: 16.8%; Pf growth 96h: inconclusive; SARS PLpro yeast: -2.3%

How did CCOc1ccc(/C=N/NC(=O)c2cc(-c3ccco3)nc3ccccc23)cc1 do in these assays?
Pf growth 48h: -16.6%; CHX counter: 47.4*; Shiga inhibitor: 103.2*; AMA1-RON2 inh: 32.0%; Pf growth 96h: 4.8%; SARS PLpro yeast: -5.2%

How did Cc1cc(-c2nnc(CCC(=O)NCc3ccc(OC(F)(F)F)cc3)o2)no1 do in these assays?
Pf growth 48h: 0.7%; CHX counter: 15.7*; Shiga inhibitor: 29.0; AMA1-RON2 inh: 0.0%; Pf growth 96h: -2.2%; SARS PLpro yeast: 10.4%

How did COc1cc(-c2nnc(SCC(=O)N3CCCC3)o2)cc(OC)c1OC do in these assays?
Pf growth 48h: inconclusive; CHX counter: -0.8; Shiga inhibitor: 31.3; AMA1-RON2 inh: 2.3%; Pf growth 96h: 56.9%; SARS PLpro yeast: 1.5%

Results for COc1ccc(Cc2nc(C(=O)Nc3ccccc3)cs2)cc1 ?
CHX counter: 38.8*; Shiga inhibitor: 51.6*; AMA1-RON2 inh: -8.6%; Pf growth 96h: 33.8%; SARS PLpro yeast: -24.3%

How did CN(Cc1ccccc1)c1nc2c(c(=O)[nH]c(=O)n2C)n1Cc1ccccc1 do in these assays?
Pf growth 48h: inconclusive; CHX counter: -2.9; Shiga inhibitor: -10.0; AMA1-RON2 inh: -1.2%; Pf growth 96h: -14.3%; SARS PLpro yeast: -3.6%

How did CCc1ccc(NC(=O)c2sc3nc(C)nc(N4CCN(c5ccccn5)CC4)c3c2C)cc1 do in these assays?
Pf growth 48h: -7.0%; CHX counter: -1.9; Shiga inhibitor: 2.4; AMA1-RON2 inh: -5.8%; Pf growth 96h: 3.1%; SARS PLpro yeast: 2.0%

How did CCOC(=O)C1=CCN(S(=O)(=O)c2cccc(Cl)c2)C1c1cccc(C)c1 (configuration not stated) do in these assays?
AMA1-RON2 inh: 19.5%

How did COc1ccc(OC)c(Cc2nnc(CCC(=O)NC3CCCCC3)o2)c1 do in these assays?
Pf growth 48h: 17.8%; CHX counter: 25.0*; Shiga inhibitor: 29.0*; AMA1-RON2 inh: -1.5%; Pf growth 96h: 13.1µM*; SARS PLpro yeast: -1.2%

What do the screens show for `CC1=NN(c2ccccc2)C(=O)C1N=Nc1ccccc1` (configuration not stated)?
Pf growth 48h: 250.8%; CHX counter: 21.2*; Shiga inhibitor: 108.9*; AMA1-RON2 inh: inconclusive; Pf growth 96h: inconclusive; SARS PLpro yeast: -9.8%

What do the screens show for `O=C(O)CCCCCN1C(=O)C2CCCCC2C1=O` (configuration not stated)?
Pf growth 48h: 3.7%; CHX counter: -2.4; Shiga inhibitor: -3.5; AMA1-RON2 inh: -22.4%; Pf growth 96h: 9.28µM*; SARS PLpro yeast: 0.9%

How did O=C(/C=C/c1ccccc1)Nc1ccc(C(=O)N2CCCCC2)cc1 do in these assays?
Pf growth 48h: 1.8%; CHX counter: 13.6; Shiga inhibitor: 44.4*; AMA1-RON2 inh: 1.6%; Pf growth 96h: -4.8%; SARS PLpro yeast: -0.5%

Results for CN(CCC#N)C(=O)COC(=O)c1ccc(CNS(=O)(=O)c2ccc(F)c(Cl)c2)cc1 ?
Pf growth 48h: -0.7%; CHX counter: -0.9; Shiga inhibitor: -12.8; AMA1-RON2 inh: 4.2%[11.6 µM]; Pf growth 96h: 0.0%; SARS PLpro yeast: 11.9%

How did CC(=O)c1ccc(OCC(C)C)c(CN2CCCCC2)c1 do in these assays?
Pf growth 48h: -2.7%; CHX counter: -9.7; Shiga inhibitor: -24.5; AMA1-RON2 inh: 4.3%; Pf growth 96h: 3.7µM*; SARS PLpro yeast: 11.6%

How did O=C(c1cc(-c2ccc(F)cc2)on1)N1CCCc2ccccc21 do in these assays?
Pf growth 48h: 75.6%; CHX counter: 45.9*; Shiga inhibitor: 63.8*; AMA1-RON2 inh: -1.5%; Pf growth 96h: inconclusive; SARS PLpro yeast: -3.7%

How did Cc1cccn2c(=O)c3cc(C(=O)NCc4cccnc4)c(=N)n(CC4CCCO4)c3nc12 (configuration not stated) do in these assays?
Pf growth 48h: inconclusive; CHX counter: 6.2; Shiga inhibitor: -1.9; AMA1-RON2 inh: -6.9%; Pf growth 96h: 1.2%; SARS PLpro yeast: 4.0%

How did O=C(COC(=O)c1cccc2c1C(=O)c1ccccc1C2=O)NC1CCCCC1 do in these assays?
Pf growth 48h: inconclusive; CHX counter: -7.0; Shiga inhibitor: -10.7; AMA1-RON2 inh: -24.3%; Pf growth 96h: inconclusive; SARS PLpro yeast: -2.0%

How did COC(=O)Cc1c(O)ccn(Cc2ccc3c(c2)OCO3)c1=O do in these assays?
Pf growth 48h: 3.8%; CHX counter: -1.8; Shiga inhibitor: -1.9; AMA1-RON2 inh: 4.7%; Pf growth 96h: inconclusive; SARS PLpro yeast: -0.5%

How did O=C(C[n+]1cccc(Br)c1)c1ccc(-c2ccccc2)cc1 do in these assays?
Pf growth 48h: 0.5%; CHX counter: 22.1*; Shiga inhibitor: 34.2; AMA1-RON2 inh: 0.2%; Pf growth 96h: 24.5%; SARS PLpro yeast: -3.0%

Results for COc1cc(CC(=O)NCCc2ccc(OCc3ccccc3)cc2)c([N+](=O)[O-])cc1OC ?
Pf growth 48h: 4.2%; CHX counter: 48.9*; Shiga inhibitor: 55.4; AMA1-RON2 inh: 15.2%; SARS PLpro yeast: 0.4%

Results for O=C(NCC1CCCN(C(=O)c2cscn2)C1)c1ccccc1Cl (configuration not stated) ?
Pf growth 48h: -5.4%; CHX counter: 25.5*; Shiga inhibitor: 30.3*; AMA1-RON2 inh: 6.4%; Pf growth 96h: -18.4%; SARS PLpro yeast: 5.2%

What do the screens show for `CCC(=O)NC(/C=C/c1ccccc1)c1cc([N+](=O)[O-])c2cccnc2c1O` (configuration not stated)?
Pf growth 48h: 9.3%; CHX counter: -7.2; Shiga inhibitor: -16.9; Pf growth 96h: -5.2%; SARS PLpro yeast: 2.24µM*

What do the screens show for `Cc1cc(-c2nnc(CCC(=O)N(C)Cc3ccsc3)o2)no1`?
Pf growth 48h: -47.7%; CHX counter: 20.5*; Shiga inhibitor: 33.9; AMA1-RON2 inh: 0.3%; Pf growth 96h: 5.3%; SARS PLpro yeast: -0.7%

What do the screens show for `COc1ccc([C@H]2[C@@H](C#N)[C@H](C#N)N3CCCN23)cc1`?
Pf growth 48h: 17.6%; CHX counter: 1.6; Shiga inhibitor: -5.4; AMA1-RON2 inh: 21.5%; Pf growth 96h: -18.1%; SARS PLpro yeast: 9.8%

What do the screens show for `COc1ccc(CC(=O)Nc2ccc(-c3cn4ccccc4n3)cc2)cc1OC`?
CHX counter: 7.5; Shiga inhibitor: -3.4; AMA1-RON2 inh: -3.5%; Pf growth 96h: -11.7%; SARS PLpro yeast: -0.1%

Results for CN(C(=O)c1cccnc1)c1nnc(-c2cccnc2)s1 ?
Pf growth 48h: 5.3%; CHX counter: 7.0; Shiga inhibitor: 16.1; AMA1-RON2 inh: -6.0%; Pf growth 96h: inconclusive; SARS PLpro yeast: 2.3%
